TDP1 cell CPT = qHTS for Inhibitors of human tyrosyl-DNA phosphodiesterase 1 (TDP1): qHTS in cells in presence of CPT | chicken DT40 Tdp1-/-;hTDP1 cells + 20 nM CPT, ATP luminescence, 48 h | Potency, µM (top dose mostly 46.2 µM), for inactives: at the top dose activity change, negative = growth inhibition, most hits filed as inhibitors | actives 12% (n = 420,000) | AID 686979, 2013; note: potency is the fitted concentration of half-maximal effect; nearly all actives have a fitted effect of over 55% in size
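Chicken DT40 Tdp1-/- cells complemented with human TDP1, 400 cells/well, exposed to compounds plus 20 nM camptothecin for at least 48 h at 37 C; viability read as ATP content by CellTiter-Glo luminescence.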
IL-1B inflam inh = qHTS for Inhibitors of Inflammasome Signaling: IL-1-beta AlphaLISA Primary Screen; THP-1 LPS/ATP IL-1B secretion, AlphaLISA, 16 h; hits give low values; actives 4.7% (n = 360,000); activity change, % at 57.5 µM; in the data active = activity change below about -50%; inconclusive = mostly about -30% to -49%
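THP-1 cells pretreated 1 hr with compounds (up to 57.5 uM final), then stimulated with LPS (250 ng/mL final) plus ATP (1.25 mM final); secreted IL-1B measured by AlphaLISA after 16 hr, decreased signal indicating inhibition.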
HT1080-NT tox = qHTS for induction of synthetic lethality in tumor cells producing 2HG: qHTS for the HT-1080-NT fibrosarcoma cell line. HT-1080-NT fibrosarcoma viability, CellTiter-Glo ATP luminescence, 48 h. Potency, µM (series often up to 46.1 µM), without a hit: top-dose activity, negative = less viability, hits mostly cytotoxic. actives 1.6% (n = 360,000);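 note: NT is the 2HG producing partner of a matched IDH1 knockdown line; potency is the fitted concentration of half-maximal effect; 0% = DMSO-treated cells and -100% = media-only wells without cells; nearly all actives have a fitted effect of over 55% in size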
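A 48-hour cytotoxicity screen used HT-1080-NT cells plated 2 hours before compound delivery. ATP-based CellTiter-Glo luminescence measured viability, normalized to DMSO and no-cell controls.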
HT1080 IDH1KD tx = qHTS for induction of synthetic lethality in tumor cells producing 2HG: qHTS for the HT-1080-IDH1KD cell line; AID 686971, 2013; Potency, µM (top dose mostly 46.1 µM), without a hit: top-dose activity, negative = toxicity, actives largely listed as cytotoxic; HT-1080 IDH1 knockdown viability, ATP luminescence, 48 h; actives 2% (n = 360,000);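 note: potency is the fitted concentration of half-maximal effect; 0% = DMSO wells and -100% = cell-free medium wells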
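% activity derives from luminescence (CellTiter-Glo), normalised to DMSO and no-cell wells. HT-1080-IDH1KD cells, 750/well, had 48 h compound exposure at 37 °C.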
DT40 TDP1 no CPT = qHTS for Inhibitors of human tyrosyl-DNA phosphodiesterase 1 (TDP1): qHTS in cells in absence of CPT; Potency, µM (highest dose often 46.2 µM), for the others: top-dose activity change, negative = growth inhibition, most hits filed as inhibitors; DT40 Tdp1-/- hTDP1 cells, no CPT, ATP luminescence, 48 h; actives 15% (n = 420,000); note: potency is the fitted concentration of half-maximal effect; nearly all actives have a fitted effect of over 55% in size
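Luminescent ATP content (CellTiter-Glo) served as the growth readout. Knockout chicken DT40 cells expressing human TDP1 were exposed to compounds without camptothecin for a minimum 48 hr at 37 °C.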
Active calls of the source: *; ? = inconclusive; nt = no result shown. An excerpt weighted towards active compounds, which were near 19% of everything screened. Unless noted, calls come from the whole dose curve; as a rule, active = well fitted curve in the direction sought with a large enough effect; inconclusive = small, poorly fitted or top-dose-only effect, or another doubt; inactive = no such curve, though single readings can be large; an effect the other way counts as inactive or inconclusive. Unless noted, % is set by controls: 0 for no effect and ±100 for the full control effect.

SMILES	TDP1 cell CPT	IL-1B inflam inh	HT1080-NT tox	HT1080 IDH1KD tx	DT40 TDP1 no CPT
Cc1ccc(CCNC(=O)c2ccc(CS(=O)(=O)c3ccc(Cl)cc3)o2)cc1	-7.5%	nt	nt	nt	-14.1%
Cc1cc([C@](C)(N)C(=O)O)ccc1P(=O)(O)O	6.1%	nt	nt	nt	2.7%
CCCCn1c(CN2CCN(c3ccccc3)CC2)nc2c1c(=O)n(C)c(=O)n2C	1.46µM*	62.0	-11.6%	-13.8%	2.31µM*
CCOc1ccccc1/C=C/c1nc2ccccc2[nH]c1=O	?	66.1	-22.5%	?	?
CCOc1ccc(NC(=S)NC(=O)/C=C/c2ccco2)cc1	?	-20.3	-25.6%	-10.9%	18.4µM*
CCOC(=O)CNC(=O)CC(c1cc(OC)c(OC)c(OC)c1)N1Cc2ccccc2C1=O (centres undefined)	-0.9%	nt	nt	nt	-0.1%
CN(C)Cc1ccccc1-c1cc(NCc2cccs2)ncn1	-4.2%	nt	nt	nt	30.2%
Cc1ccc(CCNC(=O)CS(=O)Cc2nc(-c3ccccc3Cl)oc2C)cc1 (centres undefined)	?	-13.0	1.6%	-1.7%	?
Cc1cc(Cl)c(S(=O)(=O)N2CCCCCC2)cc1OCC(=O)NC1CCCCC1	-7.6%	-6.4	-3.5%	2.2%	1.1%
CN(Cc1ccccc1)S(=O)(=O)c1ccc2[nH]c(=O)ccc2c1	-16.1%	0.0	-12.3%	-9.2%	-14.6%
CC(NS(=O)(=O)c1ccc(Br)cc1F)[C@H](O)c1ccccc1 (some centres undefined)	-13.3%	3.5	0.8%	5.0%	?
O=C(NC1CCCCC1)C(c1ccc(C(F)(F)F)cc1)n1c(=O)c(-c2ccco2)nc2ccccc21 (centres undefined)	1.64µM*	-8.6	-21.6%	-15.9%	?
COc1ccc2ccccc2c1C1NC(=O)c2ccccc2N1 (centres undefined)	2.59µM*	12.1	5.17µM*	?	3.66µM*
CC(C)[C@H](NC(=O)C1CCN(S(=O)(=O)c2ccc(F)cc2)CC1)C(=O)N1CCCCCC1	-14.2%	8.1	0.1%	5.7%	-17.4%
COc1ccc(OC)c(NC(=O)C(=O)NNC(=O)C23CC4CC(CC(C4)C2)C3)c1	?	nt	-27.8%	?	?
Cc1nn(-c2ccccc2)c2c1N(CC(=O)NCc1ccc(N(C)C)cc1)C(=O)CS2	?	nt	nt	nt	18.4µM*
CC[C@]12c3[nH]c4cc(CCC(=O)N(C)C)ccc4c3CCN1C(=O)[C@@H](CC(=O)NC(C)(C)C)C[C@@H]2C(=O)N1CCN(C(=O)c2ccco2)CC1	-21.6%	7.5	5.6%	10.6%	-4.4%
CSc1nc2nc3c(c(=O)n2[nH]1)CN(Cc1ccccc1)CC3	25.9µM*	-0.2	-5.0%	-11.8%	?
COc1cccc(C2=CC(c3ccccc3F)n3ncc(C(=O)Nc4ccc(F)cc4)c3N2)c1 (centres undefined)	?	nt	nt	nt	18.4µM*
CCOC(=O)[C@]12CCC=C1N(Cc1ccc3c(c1)OCO3)C(=O)[C@H](CC(=O)NCc1cccc(C(F)(F)F)c1)C2	20.6µM*	-7.5	?	?	23.1µM*
CCOc1ccc(N=C/C=C/c2ccccc2)c(O)c1	18.4µM*	-5.9	-1.6%	2.8%	18.4µM*
CC(=O)Oc1ccc(CN2C(=O)C(CCc3ccccc3)ON=C2c2cnccn2)cc1 (centres undefined)	?	-6.6	?	-23.5%	?
CS(=O)(=O)c1ccccc1NC(=O)COc1ccccc1C(=O)Nc1ccccc1	11.2µM*	nt	8.4%	11.0%	11.2µM*
COc1ccc2nc(NCCCNC(=O)c3cc(OC)c(OC)c(OC)c3)c(C#N)cc2c1	-28.0%	29.2	-0.7%	-6.5%	-15.5%
O=C(CSc1nnnn1-c1cccc2c1CCCC2)N1CCCC1	16.4µM*	24.4	2.4%	9.1%	23.1µM*
Oc1ccc(Nc2nc(N3CCCC3)c3ccccc3n2)cc1	25.9µM*	-98.8*	?	?	20.6µM*
c1ccc(COc2ncnc3c2ncn3CCCNCc2cccs2)cc1	-20.8%	-27.3	-15.9%	-3.2%	?

Bioassay records deposited in PubChem BioAssay by National Center for Advancing Translational Sciences (NCATS).
